Measured values taken from article PMC7862700, “An all-to-all approach to the identification of sequence-specific readers for epigenetic DNA modifications on cytosine”.

Assays:
Experiment in all cases: DAPPL (digital affinity profiling via proximity ligation, sequencing); 10 mM Tris-HCl pH 7.5, 50 mM NaCl, 1 mM DTT, 4% glycerol, room temperature, 30 min; GST-TFs on glutathione beads, 16-mer random dsDNA library, 0.1% formaldehyde crosslink after washing; high values mean tight binding
Details in all cases: protein: recombinant; tags: N-terminal GST; dsDNA, one strand shown
[1] = biological target: T1, FEV (Homo sapiens, UniProt Q99581 1-238)
T1 sequence: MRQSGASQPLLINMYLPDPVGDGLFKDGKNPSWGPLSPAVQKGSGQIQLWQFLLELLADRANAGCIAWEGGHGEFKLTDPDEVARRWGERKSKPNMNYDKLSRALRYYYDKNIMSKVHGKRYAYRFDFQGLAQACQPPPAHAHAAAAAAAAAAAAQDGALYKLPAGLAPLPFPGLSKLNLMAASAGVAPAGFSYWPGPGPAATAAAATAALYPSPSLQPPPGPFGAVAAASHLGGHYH
Method in brief: (§1)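 The binding signal reported is, for every hexamer, its read frequency for a factor over its read frequency for the tag-only sample. Reads came from pools of yeast-expressed, GST-fused human transcription factors on glutathione beads, barcoded with DNA and mixed with that sample, which were incubated with 200 nmole of a random double-stranded 16-mer DNA library in Tris/NaCl/DTT/glycerol buffer at room temperature for 30 min. After washing, the pools were crosslinked with 0.1% formaldehyde, proximity-ligated with BsaI/T4 ligase for 1 h at 37 °C, PCR-amplified and sequenced on an Illumina NextSeq500.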

[2] = biological target: ETV5 (Homo sapiens, UniProt P41161 1-510)
Sequence of ETV5 (P41161 whole entry): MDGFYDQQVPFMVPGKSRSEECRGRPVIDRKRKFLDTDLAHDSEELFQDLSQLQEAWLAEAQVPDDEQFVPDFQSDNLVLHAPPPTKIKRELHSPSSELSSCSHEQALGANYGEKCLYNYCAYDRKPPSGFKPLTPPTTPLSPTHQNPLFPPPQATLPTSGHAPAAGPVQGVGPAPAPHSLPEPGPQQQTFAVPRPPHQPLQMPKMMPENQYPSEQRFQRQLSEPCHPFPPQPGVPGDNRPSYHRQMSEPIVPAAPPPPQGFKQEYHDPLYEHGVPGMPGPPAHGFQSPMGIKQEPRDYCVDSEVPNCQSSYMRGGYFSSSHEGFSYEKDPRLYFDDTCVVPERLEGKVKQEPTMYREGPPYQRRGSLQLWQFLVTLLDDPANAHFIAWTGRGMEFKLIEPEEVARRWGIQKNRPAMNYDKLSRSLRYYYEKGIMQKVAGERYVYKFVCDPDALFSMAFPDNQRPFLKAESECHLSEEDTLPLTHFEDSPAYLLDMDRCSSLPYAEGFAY
Method in brief: as §1

[3] = biological target: T2, SPIC (Homo sapiens, UniProt Q8N5J4 1-248)
T2 sequence: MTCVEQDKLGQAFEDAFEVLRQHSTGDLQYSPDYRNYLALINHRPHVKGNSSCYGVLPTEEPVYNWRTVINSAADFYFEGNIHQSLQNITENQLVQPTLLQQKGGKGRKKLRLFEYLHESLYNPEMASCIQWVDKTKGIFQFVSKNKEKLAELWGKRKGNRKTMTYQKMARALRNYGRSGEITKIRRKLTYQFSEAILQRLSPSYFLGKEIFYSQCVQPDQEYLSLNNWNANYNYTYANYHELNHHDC
Method in brief: as §1

[4] = biological target: ELF4 (Homo sapiens, UniProt Q99607 1-663)
Sequence of ELF4 (Q99607 whole entry): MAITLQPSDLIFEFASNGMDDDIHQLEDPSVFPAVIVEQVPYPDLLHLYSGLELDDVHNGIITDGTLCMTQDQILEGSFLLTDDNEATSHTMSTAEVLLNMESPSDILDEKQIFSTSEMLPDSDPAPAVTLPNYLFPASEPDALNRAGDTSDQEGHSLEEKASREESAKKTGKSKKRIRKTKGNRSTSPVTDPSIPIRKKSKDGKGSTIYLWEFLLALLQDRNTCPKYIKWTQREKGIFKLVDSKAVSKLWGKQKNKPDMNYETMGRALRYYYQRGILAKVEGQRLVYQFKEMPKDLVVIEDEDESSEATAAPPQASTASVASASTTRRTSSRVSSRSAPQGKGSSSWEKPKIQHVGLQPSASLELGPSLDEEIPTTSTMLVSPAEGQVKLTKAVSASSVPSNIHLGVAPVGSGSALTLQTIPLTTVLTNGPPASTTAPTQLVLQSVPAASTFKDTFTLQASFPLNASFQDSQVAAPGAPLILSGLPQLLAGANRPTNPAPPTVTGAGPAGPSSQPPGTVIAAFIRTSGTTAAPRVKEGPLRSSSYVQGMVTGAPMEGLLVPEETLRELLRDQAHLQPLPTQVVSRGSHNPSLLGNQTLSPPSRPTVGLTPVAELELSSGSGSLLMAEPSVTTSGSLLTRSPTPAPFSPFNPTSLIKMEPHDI
Method in brief: as §1

[5] = biological target: T3, ELK4 (Homo sapiens, UniProt P28324-2 1-405)
T3 sequence: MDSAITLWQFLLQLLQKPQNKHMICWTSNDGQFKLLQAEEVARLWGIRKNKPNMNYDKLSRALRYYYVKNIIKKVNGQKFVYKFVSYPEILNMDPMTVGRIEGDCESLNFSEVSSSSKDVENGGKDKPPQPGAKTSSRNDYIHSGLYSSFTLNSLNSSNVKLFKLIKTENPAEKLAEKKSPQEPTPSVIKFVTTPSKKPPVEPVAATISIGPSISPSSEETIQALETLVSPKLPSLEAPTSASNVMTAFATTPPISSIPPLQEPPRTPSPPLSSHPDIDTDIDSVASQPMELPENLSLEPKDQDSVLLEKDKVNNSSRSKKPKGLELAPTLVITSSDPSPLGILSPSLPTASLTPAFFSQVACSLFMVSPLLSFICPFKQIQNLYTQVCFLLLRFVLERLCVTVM
Method in brief: as §1

[6] = biological target: T4, ETV2 (Homo sapiens, UniProt O00321 1-342)
T4 sequence: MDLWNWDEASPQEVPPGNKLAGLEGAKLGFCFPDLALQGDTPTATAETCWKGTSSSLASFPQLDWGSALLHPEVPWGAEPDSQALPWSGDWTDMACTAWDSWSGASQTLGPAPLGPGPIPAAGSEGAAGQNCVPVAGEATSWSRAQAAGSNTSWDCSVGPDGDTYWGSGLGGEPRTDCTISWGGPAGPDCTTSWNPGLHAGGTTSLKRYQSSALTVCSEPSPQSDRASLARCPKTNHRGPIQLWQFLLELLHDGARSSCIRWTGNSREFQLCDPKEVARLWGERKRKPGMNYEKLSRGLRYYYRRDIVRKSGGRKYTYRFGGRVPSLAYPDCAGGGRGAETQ
Method in brief: as §1

[7] = biological target: T5, ELF3 (Homo sapiens, UniProt P78545 1-371)
T5 sequence: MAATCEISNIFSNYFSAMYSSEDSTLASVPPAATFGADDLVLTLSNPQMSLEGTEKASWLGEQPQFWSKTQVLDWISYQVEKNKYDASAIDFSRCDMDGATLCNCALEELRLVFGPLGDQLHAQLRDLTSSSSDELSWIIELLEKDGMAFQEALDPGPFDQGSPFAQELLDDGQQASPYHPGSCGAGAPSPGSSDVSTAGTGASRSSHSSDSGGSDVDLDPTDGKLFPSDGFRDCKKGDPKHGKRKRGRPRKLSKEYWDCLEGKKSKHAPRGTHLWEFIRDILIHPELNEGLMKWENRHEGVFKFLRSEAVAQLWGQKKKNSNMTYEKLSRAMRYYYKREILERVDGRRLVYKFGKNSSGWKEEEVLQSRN
Method in brief: as §1

[8] = biological target: ETV1 (Homo sapiens, UniProt P50549 1-477)
Sequence of ETV1 (P50549 whole entry): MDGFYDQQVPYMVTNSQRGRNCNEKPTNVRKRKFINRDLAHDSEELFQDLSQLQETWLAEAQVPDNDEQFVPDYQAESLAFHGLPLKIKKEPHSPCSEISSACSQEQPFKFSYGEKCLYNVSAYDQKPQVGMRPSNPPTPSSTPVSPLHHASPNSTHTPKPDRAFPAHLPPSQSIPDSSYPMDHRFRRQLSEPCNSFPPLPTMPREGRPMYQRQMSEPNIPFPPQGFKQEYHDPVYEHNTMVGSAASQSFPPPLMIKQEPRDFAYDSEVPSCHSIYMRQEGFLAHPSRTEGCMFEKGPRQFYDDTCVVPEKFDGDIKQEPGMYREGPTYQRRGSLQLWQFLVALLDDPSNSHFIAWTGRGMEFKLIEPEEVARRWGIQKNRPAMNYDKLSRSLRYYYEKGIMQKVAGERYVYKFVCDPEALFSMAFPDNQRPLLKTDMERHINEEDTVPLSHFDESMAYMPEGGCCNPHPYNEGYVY
Method in brief: as §1

[9] = biological target: T6, ERF (Homo sapiens, UniProt P50548 1-548)
T6 sequence: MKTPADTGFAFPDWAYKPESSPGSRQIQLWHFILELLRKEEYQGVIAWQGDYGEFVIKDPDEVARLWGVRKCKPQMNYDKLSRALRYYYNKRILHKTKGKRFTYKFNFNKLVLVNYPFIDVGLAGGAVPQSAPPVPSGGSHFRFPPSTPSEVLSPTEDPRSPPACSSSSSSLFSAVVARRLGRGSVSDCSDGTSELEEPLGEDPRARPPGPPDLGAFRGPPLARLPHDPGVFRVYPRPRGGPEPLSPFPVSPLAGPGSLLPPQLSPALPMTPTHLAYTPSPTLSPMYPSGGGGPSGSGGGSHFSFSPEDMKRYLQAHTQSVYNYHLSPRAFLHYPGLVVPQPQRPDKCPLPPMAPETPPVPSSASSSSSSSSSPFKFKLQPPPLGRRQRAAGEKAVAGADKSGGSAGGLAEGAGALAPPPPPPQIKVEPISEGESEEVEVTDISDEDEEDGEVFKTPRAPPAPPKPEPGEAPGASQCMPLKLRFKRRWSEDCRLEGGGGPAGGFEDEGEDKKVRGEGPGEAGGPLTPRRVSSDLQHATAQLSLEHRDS
Method in brief: as §1

[10] = biological target: T7, ETV3L (Homo sapiens, UniProt Q6ZN32 1-361)
T7 sequence: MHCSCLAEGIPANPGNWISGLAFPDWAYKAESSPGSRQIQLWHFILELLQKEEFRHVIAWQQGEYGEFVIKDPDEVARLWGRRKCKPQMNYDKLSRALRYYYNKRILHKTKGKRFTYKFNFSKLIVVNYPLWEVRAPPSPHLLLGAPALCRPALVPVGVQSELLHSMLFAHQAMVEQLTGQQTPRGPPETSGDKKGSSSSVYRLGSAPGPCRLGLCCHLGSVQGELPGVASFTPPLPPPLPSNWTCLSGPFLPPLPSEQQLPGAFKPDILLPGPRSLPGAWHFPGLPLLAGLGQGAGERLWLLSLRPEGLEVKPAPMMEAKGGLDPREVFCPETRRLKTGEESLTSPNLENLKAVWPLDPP
Method in brief: as §1

[11] = biological target: T8, ETS2 (Homo sapiens, UniProt P15036 1-469)
T8 sequence: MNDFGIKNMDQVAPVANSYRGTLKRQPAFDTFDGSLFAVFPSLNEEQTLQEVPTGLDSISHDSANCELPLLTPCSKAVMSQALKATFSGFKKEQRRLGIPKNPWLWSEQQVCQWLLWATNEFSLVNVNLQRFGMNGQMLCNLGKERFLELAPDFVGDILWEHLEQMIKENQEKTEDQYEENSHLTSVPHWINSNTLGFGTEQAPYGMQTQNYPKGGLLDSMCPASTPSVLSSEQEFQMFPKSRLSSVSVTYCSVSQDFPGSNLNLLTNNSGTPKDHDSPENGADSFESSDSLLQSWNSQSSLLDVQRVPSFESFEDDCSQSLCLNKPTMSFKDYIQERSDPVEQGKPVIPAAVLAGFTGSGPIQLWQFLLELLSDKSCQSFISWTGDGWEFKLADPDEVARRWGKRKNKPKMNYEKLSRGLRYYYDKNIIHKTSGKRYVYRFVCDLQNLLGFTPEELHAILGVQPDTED
Method in brief: as §1

[12] = biological target: T9, SPDEF (Homo sapiens, UniProt O95238 1-335)
T9 sequence: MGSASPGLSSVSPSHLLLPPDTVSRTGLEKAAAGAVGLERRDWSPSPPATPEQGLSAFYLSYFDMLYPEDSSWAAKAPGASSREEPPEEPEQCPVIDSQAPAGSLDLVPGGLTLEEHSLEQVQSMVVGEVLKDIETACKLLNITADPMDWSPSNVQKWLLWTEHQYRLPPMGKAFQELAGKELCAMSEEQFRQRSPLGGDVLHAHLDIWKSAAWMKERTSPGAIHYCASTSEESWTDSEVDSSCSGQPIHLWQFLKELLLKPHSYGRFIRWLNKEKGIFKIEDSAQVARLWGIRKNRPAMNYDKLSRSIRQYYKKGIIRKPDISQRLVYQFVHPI
Method in brief: as §1

[13] = biological target: T10, ETV7 (Homo sapiens, UniProt Q9Y603 1-341)
T10 sequence: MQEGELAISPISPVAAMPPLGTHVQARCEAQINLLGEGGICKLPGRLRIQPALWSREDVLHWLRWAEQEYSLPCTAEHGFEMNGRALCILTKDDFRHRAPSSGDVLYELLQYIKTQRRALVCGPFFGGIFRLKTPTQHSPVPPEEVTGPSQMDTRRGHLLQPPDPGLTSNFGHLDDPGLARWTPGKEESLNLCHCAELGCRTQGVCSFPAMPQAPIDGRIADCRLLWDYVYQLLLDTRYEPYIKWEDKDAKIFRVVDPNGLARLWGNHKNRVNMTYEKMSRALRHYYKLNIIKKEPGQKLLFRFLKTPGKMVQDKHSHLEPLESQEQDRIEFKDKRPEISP
Method in brief: as §1

[14] = biological target: T11, ELF5 (Homo sapiens, UniProt Q9UKW6-2 1-255)
T11 sequence: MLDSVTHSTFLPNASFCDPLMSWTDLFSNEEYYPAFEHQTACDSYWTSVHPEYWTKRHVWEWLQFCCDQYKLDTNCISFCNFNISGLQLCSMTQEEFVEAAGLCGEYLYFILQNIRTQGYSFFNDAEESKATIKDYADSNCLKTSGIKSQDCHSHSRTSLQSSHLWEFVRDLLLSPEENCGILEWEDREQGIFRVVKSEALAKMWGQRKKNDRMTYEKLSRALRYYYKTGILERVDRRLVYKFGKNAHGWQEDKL
Method in brief: as §1

[15] = biological target: T12, ETV3 (Homo sapiens, UniProt P41162-2 1-143)
T12 sequence: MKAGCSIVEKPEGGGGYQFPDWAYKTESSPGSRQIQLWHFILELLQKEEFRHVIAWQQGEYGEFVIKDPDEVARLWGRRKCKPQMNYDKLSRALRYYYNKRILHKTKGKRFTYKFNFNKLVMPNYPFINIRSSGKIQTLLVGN
Method in brief: as §1

[16] = biological target: ETV6 (Homo sapiens, UniProt P41212 1-452)
Sequence of ETV6 (P41212 whole entry): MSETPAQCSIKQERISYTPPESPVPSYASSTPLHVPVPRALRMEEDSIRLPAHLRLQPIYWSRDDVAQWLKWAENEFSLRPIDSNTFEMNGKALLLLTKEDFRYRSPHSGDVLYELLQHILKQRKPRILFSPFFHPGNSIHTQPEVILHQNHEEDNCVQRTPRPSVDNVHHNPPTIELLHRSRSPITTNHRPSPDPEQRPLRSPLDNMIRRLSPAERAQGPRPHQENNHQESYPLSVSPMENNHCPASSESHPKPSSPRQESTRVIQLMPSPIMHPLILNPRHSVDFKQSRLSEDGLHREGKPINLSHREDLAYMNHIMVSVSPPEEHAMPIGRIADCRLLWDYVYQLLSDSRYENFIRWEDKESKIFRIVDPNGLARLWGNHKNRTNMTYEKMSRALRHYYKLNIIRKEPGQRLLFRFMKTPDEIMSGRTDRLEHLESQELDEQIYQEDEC
Method in brief: as §1

Sequence	binding signal [1]	binding signal [2]	binding signal [3]	binding signal [4]	binding signal [5]	binding signal [6]	binding signal [7]	binding signal [8]	binding signal [9]	binding signal [10]	binding signal [11]	binding signal [12]	binding signal [13]	binding signal [14]	binding signal [15]	binding signal [16]
CCCTGC	1.14 fold enrichment (6-mer frequency, TF over GST control)	1.18 fold enrichment (6-mer frequency, TF over GST control)	1.25 fold enrichment (6-mer frequency, TF over GST control)	1.38 fold enrichment (6-mer frequency, TF over GST control)	1.21 fold enrichment (6-mer frequency, TF over GST control)	1.05 fold enrichment (6-mer frequency, TF over GST control)	1.12 fold enrichment (6-mer frequency, TF over GST control)	1.22 fold enrichment (6-mer frequency, TF over GST control)	1.18 fold enrichment (6-mer frequency, TF over GST control)	1.18 fold enrichment (6-mer frequency, TF over GST control)	1.12 fold enrichment (6-mer frequency, TF over GST control)	1.11 fold enrichment (6-mer frequency, TF over GST control)	1.22 fold enrichment (6-mer frequency, TF over GST control)	1.2 fold enrichment (6-mer frequency, TF over GST control)	1.22 fold enrichment (6-mer frequency, TF over GST control)	1.2 fold enrichment (6-mer frequency, TF over GST control)
ACCTCA	1.17 fold enrichment (6-mer frequency, TF over GST control)	1.16 fold enrichment (6-mer frequency, TF over GST control)	1.33 fold enrichment (6-mer frequency, TF over GST control)	1.2 fold enrichment (6-mer frequency, TF over GST control)	1.26 fold enrichment (6-mer frequency, TF over GST control)	1.2 fold enrichment (6-mer frequency, TF over GST control)	1.24 fold enrichment (6-mer frequency, TF over GST control)	1.32 fold enrichment (6-mer frequency, TF over GST control)	1.23 fold enrichment (6-mer frequency, TF over GST control)	1.29 fold enrichment (6-mer frequency, TF over GST control)	1.21 fold enrichment (6-mer frequency, TF over GST control)	1.09 fold enrichment (6-mer frequency, TF over GST control)	1.04 fold enrichment (6-mer frequency, TF over GST control)	1.11 fold enrichment (6-mer frequency, TF over GST control)	1.18 fold enrichment (6-mer frequency, TF over GST control)	1.17 fold enrichment (6-mer frequency, TF over GST control)
